High-throughput results (PubChem)
DRD3 agonist: activates the human D3 dopamine receptor; P35462; D3R DiscoveRx beta-arrestin cells, luminescence, 90 min; max activation, %; 0.58% of 410,000 active; AID 652048; in the data active means max activation above about 30%; further: 0% is about no effect
Target sequence (P35462 whole entry, looked up): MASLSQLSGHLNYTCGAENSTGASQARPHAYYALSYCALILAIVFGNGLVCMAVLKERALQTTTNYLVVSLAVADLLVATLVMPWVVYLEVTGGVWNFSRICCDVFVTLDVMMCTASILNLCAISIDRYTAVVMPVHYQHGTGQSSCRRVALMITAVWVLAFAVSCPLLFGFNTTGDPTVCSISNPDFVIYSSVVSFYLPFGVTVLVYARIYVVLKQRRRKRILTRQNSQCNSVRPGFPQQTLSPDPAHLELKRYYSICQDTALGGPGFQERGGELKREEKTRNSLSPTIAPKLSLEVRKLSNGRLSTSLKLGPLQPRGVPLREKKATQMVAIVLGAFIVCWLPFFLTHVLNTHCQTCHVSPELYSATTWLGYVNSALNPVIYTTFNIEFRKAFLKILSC
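Agonist mode: compounds and dopamine controls were applied to plated cells for 90 min at 37 degrees C after an overnight attachment at 1500 cells/well. Luminescent read-out followed 30 - 60 minutes at room temperature with DiscoveRx detection reagent.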
B2AR arrestin: agonists driving beta-arrestin recruitment to human beta2-adrenergic receptor | P07550 | Potency, µM (highest dose often 46.1 µM), inactives show top-dose activation, hits mostly activators | beta-arrestin recruitment to beta2AR, cell-based reporter | 0.02% of 330,000 active;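 further: potency means the concentration at half of the fitted maximal effect; 0% = DMSO controls and full agonism = EC100 isoproterenol or metaproterenol; nearly all actives have a fitted effect of over 65% in size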
DRD3 antagonist: D3 dopamine receptor (human) antagonism; P35462; D3R cells, DiscoveRx beta-arrestin luminescence, antagonist mode; active compounds read low; max response, negative = inhibition, %; 2.5% of 360,000 active; AID 652054; in the data active means max response below about -50%; inconclusive means no clear call, values can overlap the other calls; further: on the % scale 0 is the no-effect control and ±100 the full control effect
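Cells expressing the human receptor were seeded at 1500 cells/well, incubated overnight at 37 degrees C in 5% CO2, then exposed to library compounds with dopamine controls for 90 minutes at 37 degrees C before luminescent detection.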
IDH1 R132H inh: blocks human mutant IDH1 R132H enzyme | 0.093% of 390,000 active | Potency, µM (highest dose often 76.6 µM), without a hit: at the highest dose activity change, negative = inhibition, usual class: inhibitors | IDH1-R132H enzyme, NADPH consumption, diaphorase/resazurin fluorescence; further: potency means the concentration at half of the fitted maximal effect; on the % scale 0 is the no-effect control and ±100 the full control effect; nearly all actives have a fitted effect of over 65% in size
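IDH1-R132H (0.5 ug/mL) preincubated 30 min with compound, then NADPH (0.016 mM) and alpha-KG (2 mM) added; 80 min at RT, pH 7.5. Remaining NADPH coupled via diaphorase/resazurin to fluorescence (540/590 nm); concentration-response curves normalized to no-enzyme control.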
Integrin act MD: activates integrin-mediated alleviation for muscular dystrophy | Potency, µM (highest dose often 38.3 µM), without a hit: at the highest dose activation, actives largely listed as activators | alpha7betagal myoblasts, beta-gal FDG fluorescence, 48 h | 0.064% of 350,000 active | AID 624291;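 further: potency means the concentration at half of the fitted maximal effect; 100% = response of the positive control SU9516; nearly all actives have a fitted effect of over 60% in size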
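alpha7betagal+/- myoblasts (passage 13, 250/well) treated 48 h at 37C with compounds at 1:260 dilution of DMSO stock. Lysed, then beta-galactosidase activity read as FDG fluorescence (ex 480/em 540) after 30 min, with pre-read for autofluorescence.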
Active calls of the source: *; ? = inconclusive; · = no result shown; [ ] = another dose, or the depositor's remark. An excerpt weighted towards active compounds, which were near 2.9% of everything screened. Unless noted, the call rests on the fitted dose curve; in most records, active means well fitted curve in the direction sought with a large enough effect; inconclusive means small, poorly fitted or top-dose-only effect, or another doubt; inactive means no such curve, though single readings can be large; an effect the other way counts as inactive or inconclusive.

SMILES | DRD3 agonist | B2AR arrestin | DRD3 antagonist | IDH1 R132H inh | Integrin act MD
CCc1nc2ccc(C(=O)N(C)Cc3ccccc3)cn2c1N(CC)Cc1cccc(Br)c1 | -3.0 | · | 17.7 | · | ·
COc1ccccc1C(=O)NC1CC2CCCC(C1)N2Cc1ccccc1 (configuration not stated) | 3.7 | · | -111.6* | 12.3% | -15.1%
NC(=S)N/N=C/c1ccccc1 | 4.4 | -0.5% | -8.7 | -2.6% | -25.1%
O=C(NCCN1CCN(C(=O)c2cccs2)CC1)c1cccs1 | -34.5 | -0.4% | -74.3* | 0.0% | 6.6%
CC1(C)CC(C)(c2ccc(O)cc2O)N(c2ccc3ccccc3c2)C(=S)N1 (configuration not stated) | -23.8 | 2.6% | -62.2* | -0.6% | 16.3%
C[C@H](CO)N1C[C@H](C)[C@@H](CN(C)C(=O)Nc2ccc(C(F)(F)F)cc2)Oc2ccc(NS(=O)(=O)c3ccc(F)cc3)cc2C1=O | -5.4 | 0.1% | 0.1 | -0.4% | -6.1%
CC(C)CCn1c(=O)c2ccccc2n2c(CN3CCOCC3)nnc12 | -8.0 | 0.0% | -54.2* | 8.9% | -23.6%
CCn1cc(Cl)c(C(=O)Nc2nccs2)n1 | 1.5 | -0.1% | 20.5 | -0.1% | 12.7%
Cc1cc(C(=O)OCC(=O)NCCc2ccccc2)c2ccccc2n1 | 50.8* | 0.1% | -13.6 | 6.3% | 10.7%
Fc1ccc(Sc2nc(-c3ccccc3)nnc2C(F)(F)F)cc1 | -17.2 | -0.1% | -88.2* | 5.3% | -10.5%
Cc1ccc(NS(=O)(=O)c2cc([N+](=O)[O-])ccc2NNC(=S)Nc2cccc(Cl)c2)c(C)c1 | -4.2 | -1.2% | -73.2* | ? | -12.0%
CC1CCN(CCCCOc2ccccc2F)CC1 | -16.5 | 0.4% | -81.9* | -6.9% | 13.8%
CCCNC(=O)C1(C)CCN(CCC(=O)c2ccc(Br)cc2)C1 (configuration not stated) | -7.9 | · | -19.3 | · | ·
CCCCOC(=O)CSc1nnc(-c2ccc(Cl)cc2Cl)o1 | -2.0 | 0.5% | -51.8* | 4.9% | 12.0%
O=C(N/N=C/c1cccc([N+](=O)[O-])c1)c1cc(-c2ccc3c4c(cccc24)CC3)n[nH]1 | -4.4 | 0.2% | -1.6 | 3.3% | 7.7%
O=C(CCN1CCC(c2ccccc2)C1)c1cccs1 (configuration not stated) | -24.8 | 0.3% | -66.2* | 1.2% | -34.3%
CC(=O)OCCN(C)c1cc(SC(C)C)c2nonc2c1[N+](=O)[O-] | 1.7 | -0.9% | -1.8 | 2.4% | -17.6%
Cc1cc(C)n(/N=C/c2cc([N+](=O)[O-])ccc2O)c(=O)c1 | -24.3 | -0.1% | -67.4* | 8.6% | 10.5%
CCCN1C(=O)/C(=C\C=C2\N(CC)c3ccccc3C2(C)C)SC1=S | -4.8 | -0.7% | -24.6 | -2.4% | 19.7%
COc1ccc(Nc2nc(N3CCCCC3)c3ccccc3n2)cc1 | 3.4 | 0.3% | ? | 4.7% | -47.0%
CCCc1ccc(C(O)c2ncc(-c3ccccc3)[nH]2)cc1 (configuration not stated) | -6.0 | · | 3.9 | · | ·
Cc1ccccc1N=C(NOCc1ccc(Cl)cc1Cl)c1nonc1N | -27.6 | 0.3% | -84.7* | 2.7% | -22.9%
Cc1cc(-c2cc(C(=O)NCc3ccccc3)on2)nc(S(C)(=O)=O)n1 | -30.7 | -0.7% | -64.8* | -0.3% | -4.1%
O=C(CN(C(=O)CCC(=O)Nc1ccccn1)c1cccc(F)c1)NCc1ccc(F)cc1 | 31.7* | -0.3% | 0.1 | 0.9% | 0.0%
O=C(/C=C/c1c(Cl)cccc1Cl)N1CCOCC1 | 2.1 | 0.1% | -15.2 | 7.6% | -23.0%
SMILES | DRD3 agonist | B2AR arrestin | DRD3 antagonist | IDH1 R132H inh | Integrin act MD
COc1cc(NC(=O)C2CCN(c3nc4ccccc4nc3C(F)(F)F)CC2)cc(OC)c1 | 19.2 | · | · | 0.0% | ·
CN(C)CC(=O)Nc1cc(C(F)(F)F)ccc1Cl | -11.6 | 0.3% | -58.2* | 1.8% | 4.5%
CCOc1cccc(OCCCNCCCOC)c1 | -5.1 | 0.1% | -58.7* | 1.8% | -6.3%
CCOC(=O)c1c(C)[nH]c(C(=O)COC(=O)c2[nH]c(C)c(C(C)=O)c2C)c1C | 37.2* | 0.1% | 15.9 | 9.1% | 6.5%[7.66 µM]
COCCC(=O)N1CCCC(CNS(=O)(=O)c2ccc(OC)cc2)C1 (configuration not stated) | -2.7 | -0.5% | -63.3* | 12.5% | 5.6%
Cc1ccccc1C1C(C#N)=C2N=C(N)c3c(sc4c3CCCCC4)N2C2=C1C(=O)CCC2 (configuration not stated) | -6.8 | 0.5% | -75.8* | -3.9% | 12.3%
CC(=O)N1CCc2cc(S(=O)(=O)NC(Cc3ccccc3)C(=O)NCc3ccccc3)ccc21 (configuration not stated) | -5.8 | · | · | 8.7% | ·
Cc1ccc(NS(=O)(=O)c2cc([N+](=O)[O-])ccc2NNC(=S)Nc2cc(C)ccc2C)c(C)c1 | -18.4 | 0.9% | -22.7 | -4.7% | -59.8%
Cc1cc(OCCN2CCOCC2)ccc1[N+](=O)[O-] | -4.6 | 0.0% | -10.0 | 1.0% | 20.6%
Cc1ccc2c(=O)cc(C(=O)Nc3sc4c(c3C(=O)NCc3ccco3)CCCC4)oc2c1C | -2.9 | · | · | -13.5% | ·
COc1cc(OC)cc(C(=O)NCC(=O)Nc2ccc(C)c(Cl)c2)c1 | -22.6 | 0.3% | -25.8 | -8.3% | 0.0%
CN(C)C(CNc1ncccn1)c1ccccc1 (configuration not stated) | -6.2 | -0.9% | -21.1 | -1.9% | -1.1%
CN(C)/N=C/c1cc([N+](=O)[O-])ccc1O | -12.0 | 0.2% | -61.0* | 0.0% | 13.7%
OC(CNCc1ccco1)COc1ccccc1 (configuration not stated) | -21.7 | 0.1% | -55.0* | 4.8% | -27.6%
CCOC(=O)c1c(C)[nH]sc1=S | -3.7 | 0.4% | ? | -0.4% | -15.8%
Cc1ccc(C)c(N2CCN(S(=O)(=O)c3ccc(-c4cc(C(F)(F)F)on4)s3)CC2)c1 | -9.0 | · | · | -12.3% | ·
O=C1C(=O)c2c(ccc3ccccc23)-c2ccccc21 | -13.9 | · | -53.5* | 12.4% | -23.4%
Cc1cc(C)n(-c2nc3ccccc3nc2Nc2ccc3[nH]c(=O)[nH]c3c2)n1 | 41.8* | -0.4% | 24.5 | 0.0% | -16.2%
CCN1CCN(C(=O)c2ccc3c(c2)N(Cc2cccc(Cl)c2)C(=O)c2ccccc2S3=O)CC1 (configuration not stated) | -22.6 | · | · | -6.6% | ·
Cc1cccc(NC(=S)NC2CC3CCCC(C2)N3Cc2ccccc2)c1C (configuration not stated) | -8.5 | -1.1% | -100.3* | 2.3% | -30.9%
CCOc1ccccc1CNC(=O)C1CCN(C(=O)N2CCOc3ccc(Cl)cc32)CC1 | 2.2 | · | · | -23.1% | ·
COc1ccc(C=C2CS(=O)(=O)CC(=Cc3ccc(OC)cc3)C2=O)cc1 | -8.2 | · | -63.7* | -8.6% | -56.5%
